“And” between values parts separate entries of the source, which are not always exact repeats. Equal entries are not always repeated. The whole screen tested about 5,500 compounds, of which about 2,000 (36%) were called active. Another 18% or so got no clear call; they are omitted. This is one part of the list. Unmarked numbers belong to inactive results. Rule as the data show it: active = normalized growth mostly below about 0.91 (no sharp cut-off); inconclusive = no clear call, values can overlap the other calls; inactive = mostly above about 0.92.
Test: chemical genetic growth profiling, strain panel (AID 1159580);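 also: tested at 20 µM; growth read once vehicle control cultures reached saturation at 30 °C; 1 = growth at the plate median or of vehicle wells; lower values mean less growth of the strain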
Conditions: S. cerevisiae deletion strains, growth OD
[1] = locus YGR078C, strain PAC10, hits give low values
[2] = locus YNL153C, strain GIM3, hits give low values
[3] = locus YAL013W, strain DEP1, hits give low values
[4] = locus YAL040C, strain CLN3, hits give low values
[5] = locus YDR363W, strain ESC2, hits give low values
[6] = locus YER002W, strain NOP16, hits give low values
[7] = locus YNL175C, strain NOP13, hits give low values
[8] = locus YNL197C, strain WHI3, hits give low values
[9] = locus YNL224C, strain SQS1, hits give low values
[10] = locus YOR083W, strain WHI5 (second series), hits give low values
[11] = locus YPL055C, strain LGE1, hits give low values

Compound: O=C(O)CN(CCN(CC(=O)O)CC(=O)O)CC(=O)O
- normalized growth (locus YBR021W, strain FUR4, hits give low values): 1.04
- normalized growth (locus YBR229C, strain ROT2, hits give low values): 0.995
- normalized growth (locus YCL029C, strain bik1, hits give low values): 0.958
- normalized growth (locus YDL035C, strain GPR1, hits give low values): 0.869
- normalized growth (locus YDL074C, strain BRE1, hits give low values): 0.885
- normalized growth (locus YDL101C, strain DUN1, hits give low values): 0.889 (active)
- normalized growth (locus YDL185W, strain tfp1, hits give low values): 0.282 (active)
- normalized growth (locus YDL192W, strain arf1, hits give low values): 0.826 (active)
- normalized growth (locus YDR101C, strain arx1, hits give low values): 0.989
- normalized growth (locus YDR162C, strain NBP2, hits give low values): 0.918
- normalized growth (locus YDR318W, strain mcm21, hits give low values): 0.817 (active)
- normalized growth (locus YDR388W, hits give low values): 1.02
- normalized growth (locus YDR502C, strain sam2, hits give low values): 0.769 (active)
- normalized growth (locus YEL061C, strain CIN8, hits give low values): 0.934
- normalized growth (locus YER110C, hits give low values): 0.938
- normalized growth (locus YER155C, strain BEM2, hits give low values): 1.01
- normalized growth (locus YER167W, strain BCK2, hits give low values): 0.936
- normalized growth (locus YGL078C, strain dbp3, hits give low values): 0.985
- normalized growth (locus YGL086W, strain mad1, hits give low values): 0.79 (active)
- normalized growth (locus YGL248W, strain PDE1, hits give low values): 0.826 (active)
- normalized growth [1]: 0.82 (active)
- normalized growth (locus YGR135W, strain pre9, hits give low values): 0.819 (active)
- normalized growth (locus YGR229C, strain SMI1, hits give low values): 0.774 (active)
- normalized growth (locus YGR252W, strain gcn5, hits give low values): 0.994
- normalized growth (locus YHR030C, strain SLT2, hits give low values): 0.97 and 0.976
- normalized growth (locus YHR079C, strain IRE1 (second series), hits give low values): 0.991
- normalized growth (locus YHR079C, strain IRE1, hits give low values): 0.934
- normalized growth (locus YHR094C, strain hxt1, hits give low values): 0.994
- normalized growth (locus YHR129C, strain ARP1, hits give low values): 0.87 (active)
- normalized growth (locus YHR200W, strain rpn10, hits give low values): 0.893 (active)
- normalized growth (locus YIL066C, strain RNR3, hits give low values): 0.925
- normalized growth (locus YIL073C, strain SPO22, hits give low values): 1.99 [resistant] (active)
- normalized growth (locus YIL125W, strain kgd1, hits give low values): 1.01
- normalized growth (locus YIR030C, strain dcg1, hits give low values): 0.96
- normalized growth (locus YJL095W, strain BCK1, hits give low values): 0.849 and 0.971
- normalized growth (locus YJL134W, strain LCB3, hits give low values): 0.972
- normalized growth (locus YJL168C, strain set2, hits give low values): 0.989
- normalized growth (locus YJL187C, strain SWE1 (second series), hits give low values): 0.861 (active)
- normalized growth (locus YJR043C, strain POL32, hits give low values): 0.891
- normalized growth (locus YJR066W, strain TOR1, hits give low values): 0.888
- normalized growth (locus YKL009W, strain mrt4, hits give low values): 0.97
- normalized growth (locus YKL068W, hits give low values): 0.996
- normalized growth (locus YKL085W, strain MDH1 (second series), hits give low values): 1.03
- normalized growth (locus YKL085W, strain MDH1, hits give low values): 1.03
- normalized growth (locus YKL190W, strain CNB1, hits give low values): 0.94
- normalized growth (locus YKR001C, strain vps1, hits give low values): 0.769 (active)
- normalized growth (locus YLR039C, strain RIC1, hits give low values): 0.914
- normalized growth (locus YLR058C, strain SHM2, hits give low values): 0.863 (active)
- normalized growth (locus YLR102C, strain apc9, hits give low values): 0.995
- normalized growth (locus YLR113W, strain HOG1, hits give low values): 1.09
- normalized growth (locus YLR262C, strain YPT6, hits give low values): 0.827
- normalized growth (locus YLR268W, strain sec22, hits give low values): 0.801 (active)
- normalized growth (locus YLR330W, strain CHS5, hits give low values): 0.944
- normalized growth (locus YLR342W, strain FKS1 (second series), hits give low values): 0.871
- normalized growth (locus YLR371W, strain rom2, hits give low values): 0.984
- normalized growth (locus YLR418C, strain cdc73, hits give low values): 0.764 (active)
- normalized growth (locus YML016C, strain PPZ1, hits give low values): 0.934
- normalized growth (locus YML032C, strain rad52, hits give low values): 0.937
- normalized growth (locus YML124C, strain tub3, hits give low values): 0.979
- normalized growth (locus YMR078C, strain ctf18, hits give low values): 0.99
- normalized growth (locus YMR223W, strain ubp8, hits give low values): 0.793 (active)
- normalized growth (locus YMR307W, strain GAS1, hits give low values): 0.928
- normalized growth (locus YNL067W, strain RPL9B, hits give low values): 0.813 (active)
- normalized growth [2]: 0.834 (active)
- normalized growth (locus YNL183C, strain NPR1, hits give low values): 0.973
- normalized growth (locus YNL233W, strain BNI4, hits give low values): 0.847 (active)
- normalized growth (locus YNL250W, strain rad50, hits give low values): 1.01
- normalized growth (locus YNL271C, strain bni1, hits give low values): 0.982
- normalized growth (locus YNL298W, strain CLA4, hits give low values): 0.99
- normalized growth (locus YNL307C, strain MCK1, hits give low values): 0.991
- normalized growth (locus YNR052C, strain pop2, hits give low values): 0.953
- normalized growth (locus YOL006C, strain TOP1, hits give low values): 1.23
- normalized growth (locus YOL012C, strain htz1): 0.486
- normalized growth (locus YOL147C, strain pex11, hits give low values): 0.983
- normalized growth (locus YOR061W, strain CKA2, hits give low values): 0.913
- normalized growth (locus YOR069W, strain VPS5, hits give low values): 0.947
- normalized growth (locus YOR136W, strain idh2, hits give low values): 0.909 (active)
- normalized growth (locus YOR144C, strain elg1, hits give low values): 0.976
- normalized growth (locus YOR184W, strain ser1, hits give low values): 0.699 (active)
- normalized growth (locus YOR231W, strain MKK1, hits give low values): 0.92
- normalized growth (locus YOR316C, strain cot1, hits give low values): 0.979
- normalized growth (locus YPL256C, strain CLN2, hits give low values): 1.07
- normalized growth (locus YPR119W, strain clb2, hits give low values): 0.992
- normalized growth (locus YPR141C, strain kar3, hits give low values): 0.992
- normalized growth (locus YPR163C, strain tif3, hits give low values): 0.99
- normalized growth (locus YPR167C, strain met16, hits give low values): 0.902 (active)
- normalized growth (strain wtn01, hits give low values): 0.816 (active)

Compound: O=C(O)CN(CCOCCOCCN(CC(=O)O)CC(=O)O)CC(=O)O
- normalized growth [3]: 1.03
- normalized growth [4]: 0.99
- normalized growth (locus YCL061C, strain MRC1 (second series), hits give low values): 1
- normalized growth [5]: 1
- normalized growth [6]: 0.996
- normalized growth [1]: 1.01
- normalized growth (locus YMR263W, strain SAP30, hits give low values): 1
- normalized growth [7]: 0.996
- normalized growth [8]: 1
- normalized growth [9]: 0.992
- normalized growth (locus YNL322C, strain KRE1, hits give low values): 1.02
- normalized growth [10]: 1.01
- normalized growth [11]: 1.06

Compound: O=C(O)CN(CCN(CC(=O)O)CC(=O)O)CCN(CC(=O)O)CC(=O)O
- normalized growth [3]: 0.278 (active)
- normalized growth [4]: 1.03
- normalized growth [5]: 0.194 (active)
- normalized growth [6]: 1.01
- normalized growth [2]: 1.16
- normalized growth [7]: 1.01
- normalized growth [8]: 1.02
- normalized growth [9]: 1
- normalized growth [10]: 1.07
- normalized growth [11]: 0.198 (active)

From PubChem BioAssay AID1159580 (chemical genetic matrix, 2015)
